According to PubChem BioAssay AID743279 (National Center for Advancing Translational Sciences (NCATS), 2014):
In all, about 360,000 compounds went through this assay and about 17,000 (4.7%) were called active. Not shown: some 5% with an inconclusive outcome. The sample holds actives, similar compounds and a random draw of the others, so the mix is not that of the screen. No stated cut-off is given here; in the data, active means activity change below about -50%; inconclusive means mostly about -30% to -49%; inactive means weaker than that.

Test: qHTS for Inhibitors of Inflammasome Signaling: IL-1-beta AlphaLISA Primary Screen
Settings: THP-1 LPS/ATP IL-1B secretion, 16 h; at 57.5 µM, active compounds read low
In short: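 THP-1 cells pretreated 1 hr with compounds (up to 57.5 uM final), then stimulated with LPS (250 ng/mL final) plus ATP (1.25 mM final); secreted IL-1B measured by AlphaLISA after 16 hr, decreased signal indicating inhibition.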
On the % scale 0 is the no-effect control and ±100 the full control effect.

Activity change, inactive:
O=C(c1ccccc1)c1ccc(C(=O)N2CCN(c3ccccc3)CC2)cc1 -8.14%, COC(=O)c1ccc2nc(-c3cccc(Br)c3)c(Cc3ccc(OC)cc3C)n2c1 2.21%, Cn1c2c(c(=O)n(C)c1=O)C(c1cccc(F)c1)C(C#N)=C(N)O2 (stereo unspecified) 5.24%, COc1ccc(Cc2nnc(NC(=O)c3cc(OC)c(OC)c(OC)c3)s2)cc1OC 64.7%, CC1(c2ccccc2)CC(C)(C)N(C(=O)c2cc([N+](=O)[O-])cc([N+](=O)[O-])c2)c2ccccc21 (stereo unspecified) 5.37%, O=C(COc1ccccc1Cl)Nn1cnnc1 26.3%, C#Cc1ccc(NC(=O)C2(C)CCN2C(=O)Cc2ccc(-c3ccccc3)cc2)cc1 (stereo unspecified) -2.2%, CC(=O)N/C(=C\c1ccc(F)cc1)C(=O)NC(Cc1ccccc1)C(=O)O (stereo unspecified) 41.6%, CC(Sc1nc2c([nH]c3ccccc32)c(=O)n1C)c1ccccc1 (stereo unspecified) 27.7%, C[C@H](CO)N1C[C@H](C)[C@@H](CN(C)C(=O)c2cccc(F)c2)Oc2cc(-c3cncnc3)ccc2S1(=O)=O 3.54%, COc1ccccc1CNC(=O)COC(=O)CNS(=O)(=O)c1ccc(NC(C)=O)cc1 32.4%, CCOc1ccccc1-c1cc(C(=O)N/N=C(\C)c2cccnc2)c2ccccc2n1 6.38%, COCCCNC(=O)/C(C#N)=C/c1c(N2CCCCCC2)nc2ccccn2c1=O -20.1%, COc1ccc(OC(C)C(=O)Nc2cccnc2)cc1 (stereo unspecified) -0.423%, Cc1ccc(/C=C2\CCn3c2nc2cc(C(=O)O)ccc2c3=O)c(C)c1 12.5%, CN(C)CCNC(=O)Nc1cccc(Cl)c1Cl 2.19%, CCC(=O)N1CCC(C)(C(=O)Nc2cc(OC)c(OC)c(OC)c2)C1 (stereo unspecified) 33.3%, O=C(OCC(=O)c1c[nH]c2ccccc12)c1cccc(O)c1 -4.98%, Cc1ccc(S(=O)(=O)n2oc(=O)c(C3CCCCC3)c2N)cc1 -0.476%, CCOc1ccccc1NC(=O)Cn1ncc2ccc([N+](=O)[O-])cc21 10.8%, Cn1ncc([N+](=O)[O-])c1C(=O)Nc1cc(Cl)ccc1Cl -5.95%, COc1ccc(C2NC(=O)c3ccccc3N2)cc1 (stereo unspecified) -24.2%, CCCn1c(N)c(C(=O)CSc2nnc(Cc3cccs3)n2C2CC2)c(=O)[nH]c1=O -3.66%, COc1ccc(C(=O)NC(=S)N2CCCCC2c2cccnc2)cc1OC (stereo unspecified) -16.3%, COc1ccc(-c2cc(C(=O)N(C)Cc3ccc(OC)c(OC)c3OC)c3ccccc3n2)cc1OC -13.9%, CCCc1nc2ccccc2n1C(C)C(=O)NC(C)(C)C (stereo unspecified) 29%, CC1(C)C(=O)CCC2(C)C1=CCC1C2C(=O)CC2(C)C1CCC2(O)C(=O)CO (stereo unspecified) 15.3%, CC(C)C[C@H]1CNC(=O)C(=O)N1C[C@@H]1CCCN1C[C@H](Cc1ccccc1)N1C[C@H](CC(C)C)N(CC2CCCCCC2)C(=O)C1=O 0%, CN(CCc1ccccc1)C(=O)c1cccc(NC(=O)Cc2cccc(NC(=O)C3CCCN(C(=O)C4CCC4)C3)c2)c1 (stereo unspecified) -17.1%, N#Cc1c(N)nc2c(c1N)CC(C(F)(F)F)O2 (stereo unspecified) 16.5%, O=C(O)Cc1ccc(NC(=O)Nc2cccc3ccccc23)cc1 11.3%, COc1ccc(/C=N/Nc2cc(N3CCOCC3)nc(C)n2)c(OC)c1 -8.96%, COC(=O)C1(C(=O)OC)C/C=C\CN(S(=O)(=O)c2ccccc2[N+](=O)[O-])CCC1 18.1%, Cc1ccc(Cc2c(C)nc3nc(SCC(=O)NCCN4CCOCC4)nn3c2C)cc1 7.76%, CC(=O)c1c(N2CCOCC2)nc(=S)n(-c2cc(C)ccc2C)c1C -14.3%, O=C(CCc1ccc(O)cc1)NN=Cc1cc(Br)ccc1O 137%, CCOc1ccccc1NS(=O)(=O)c1c[nH]c(C(=O)OC)c1 5.96%, COc1ccc(C(NC(=O)C2CCN(CCCc3ccccc3)CC2)c2cccs2)cc1 (stereo unspecified) -24%, CS(=O)(=O)N(CC(=O)N1CCN(Cc2ccccc2)CC1)c1ccc2c(c1)OCCO2 -2.68%, C/C(=N/Nc1ccc(Cl)cc1)c1cnnc(-c2ccccc2)n1 58.2%, CCOC(=O)c1cccc(NC(=O)CCn2nnc3ccccc32)c1 -9.21%, COc1ccc(CCNc2cc(N3CCN(C(=O)c4ccccc4OC)CC3)ccc2[N+](=O)[O-])cc1OC 42.9%, CCOC(=O)Cc1csc(NC(NC(=O)OCC)(C(F)(F)F)C(F)(F)F)n1 2.86%, COc1cc(C(=O)OCC(=O)N(CC(C)C)C2CCS(=O)(=O)C2)ccc1OCC(C)C (stereo unspecified) -19.9%, Cc1ccc(S(=O)(=O)/N=C2\C=C(NS(=O)(=O)c3ccc(C)cc3)C(=O)c3ccccc32)cc1 57.7%, Cc1cc(OCC(=O)Nc2nccs2)c2c(C)c(C)c(=O)oc2c1 6.37%

Activity change, active:
Cc1ccc(Nc2nc(-c3ccc(O)cc3O)cs2)nc1 -66.7%, CCN(C(=O)COC(=O)c1ccccc1O)c1cccc2ccccc12 -54.8%, CCN(CC)CCNC(=O)c1sc2ncn(CC(=O)Nc3ccc(C)c(Cl)c3)c(=O)c2c1C -75.6%, CCCCCOc1ccc(CSC2=NCCN2)cc1[N+](=O)[O-] -93.2%, COc1cc(Cl)ccc1OCc1cc(C(=O)N2CC[C@@H]3CCCC[C@H]3C2)no1 -82.6%, Cc1ccc(C(=O)Nc2ccccc2-c2ccccc2)cc1S(=O)(=O)Nc1ccccc1 -69.2%, COc1cccc(CN(C)C(=O)CC23CC4CC(CC(C4)C2)C3)c1OC -55.8%, Cc1cccc(-c2nc(Nc3ccc(O)cc3)c3ccccc3n2)c1 -81.3%, CCCC[C@@H]1CN=C(N)N1CCc1cc(C(F)(F)F)cc(C(F)(F)F)c1 -103%, CC(NC(=O)COc1ccccc1)C(=O)NC1=NCCS1 (stereo unspecified) -56.1%
